Experimental data: the supplement of paper PMC11417369
± gives the standard deviation of the averaged measurements. In all, about 25,000 sequences were measured (“ln(normalized median fluorescence intensity)”: median about 8.6, highest 2% from about 10 on). Only a selection was taken, and the highest values are over-represented in it overall.

What follows are sequences tested on PfAP2-EXP AP2 domain (GST-tagged) (assay: gcPBM binding intensity (ln(normalized median fluorescence intensity)); higher = stronger DNA binding).
Procedure, shortened: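 Binding intensity is defined as the maximum Masliner-normalised natural-log median intensity across replicate spots for either probe orientation. It was measured on an Agilent 4 × 180k array of primer-extended double-stranded 36-bp intergenic genomic probes and negative controls, to which GST-tagged P. falciparum DNA-binding domains made in E. coli were applied for 1 h in 1× PBS with 1% milk, 0.2 mg/ml BSA, 0.5% salmon testes DNA and 0.03% Triton X-100. Detection was by Alexa488 anti-GST antibody and scanning at 488 nm.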

| Sequence | gcPBM binding intensity (ln) |
| --- | --- |
| AAAAGGAACAGACACACACACATATATATATATATA [CACACA_site3587] | 10.3 ± 0.25 |
| GTGTAATATATTTTTCGTACATATTATATATATATA [XGTACX_site1675] | 9.8 ± 0.37 |
| CTATTATAATATTTTACACACCATGTAAGATATATA [CACACA_site7492] | 8.46 ± 0.35 |
| ATATTAATATACATATGTACATATATATATATATAT [XGTACX_site7425] | 10.2 ± 0.24 |
| AATACATATAATACAACACACAAGTAATATAAACCT [CACACA_site3597] | 8.87 ± 0.53 |
| AAAATATTTATTTTTTGTACACATAAAAACGCACTT [XGTACX_site4132] | 8.62 ± 0.11 |
| TTTTTTCTTTTTTTTTGTACATATAATATTTATGTT [XGTACX_site302] | 8.62 ± 0.4 |
| TAATCAATTCAATATTGTACGATATTTACCTTTAAA [XGTACX_site4678] | 8.89 ± 0.42 |
| CCAACTAAAAAGGAATGTACATAGTTATGGTTGGAA [XGTACX_site8762] | 9.04 ± 0.47 |
| TAACTAAGGAATAATACACACAGAAATATAGATTTA [CACACA_site6293] | 8.41 ± 0.42 |
| TGTATACGCATATGTACACACATATATATGTATATG [CACACA_site3087] | 8.65 ± 0.16 |
| TATATATATAGACACACACACACATATATATATATA [CACACA_site9366] | 10.1 ± 0.42 |
| AGTAGTCTGGAGAAGAGTACACAGTATCTGGTAGCT [XGTACX_site2042] | 8.48 ± 0.47 |
| AATAACCACGGACACACACACATATATATATATATA [CACACA_site5873] | 10.2 ± 0.46 |
| GTTATACTCATATATACACACATATGTAAATATATA [CACACA_site5764] | 8.94 ± 0.58 |
| ATAGAACTGAATAAATCTATAAATAAATATATATAT [GTGCAC_negctrl_site604] | 9.16 ± 0.23 |
| TATATATTTTTTTCAAGTACACATTACAGTTACATA [XGTACX_site2713] | 8.62 ± 0.38 |
| TATATATTTATATATGCATGTACATTTTTATTTATT [TGCATGCA_site1048] | 8.82 ± 0.25 |
| ATATATATATATATATGTACATATTATTAATAATAT [XGTACX_site6667] | 10.2 ± 0.35 |
| AGAATCACCAAATATGTACACACCTTAACATGTTTA [CACACA_site2068] | 9.01 ± 0.46 |
| TAAACCAAAAAAAGTAGTACAAATATTATAAAAAAA [XGTACX_site8497] | 8.69 ± 0.39 |
| TTTTTTTTTTTGAGGAGGACACAAAAATATGCTACC [XGTACX_site756] | 8.53 ± 0.26 |
| ATAAAAAGGAAACACACACACACACCCATATATATA [CACACA_site904] | 8.73 ± 0.44 |

| Sequence | gcPBM binding intensity (ln) |
| --- | --- |
| TATATATAATTATAAGAACACACATATATATATATA [CACACA_site8786] | 10.2 ± 0.18 |
| ATTTAAAAAAGAAAGGTGCATTTCAATAATGTAAAA [GTGCAC_site9585] | 8.62 ± 0.15 |
| TGATGAAAATTTTTCTGTACAAAAAGTATGAAGGTA [XGTACX_site8901] | 8.88 ± 0.38 |
| AAAATATATATAAATGCATGCATAATGAAATATATA [TGCATGCA_site39] | 9.95 ± 0.21 |
| GTATATATTTTGTATTCATTTGTCACATATAATAGA [CACACA_negctrl_site506] | 8.69 ± 0.5 |
| AAAAAAGATAATTATGCACACACACCCACCCACCCA [CACACA_site8825] | 9.57 ± 0.41 |
| ATACGATTGAAACATTGTACATGAATATAAAAAAAT [XGTACX_site5704] | 8.88 ± 0.47 |
| TGGTATATAAAACACACACACATATGTATTTATATA [CACACA_site4665] | 8.54 ± 0.38 |
| TTAAAAAAAATATAATGTACTTGTAGAATTATATTT [XGTACX_site6220] | 8.09 ± 0.26 |
| AAAACAAACAGACACACACACATATATATATATATA [CACACA_site3655] | 10.3 ± 0.21 |
| GTATTCTACAGACACATACACACATATATATATATA [CACACA_site3427] | 10.1 ± 0.22 |
| ATAAATATATTTAAATGTACATAATATATATATATA [XGTACX_site5137] | 9.96 ± 0.18 |
| ATAAATAAATAAAAGCGTACATATATATAAAATATA [XGTACX_site8107] | 8.63 ± 0.27 |
| TTATAATAAATATATAAAAAAAAAAAAAAAAAAAAA [CACACA_negctrl_site1639] | 7.97 ± 0.23 |
| CATACACCCAGACACACACACATATATATATATATA [CACACA_site634] | 10.1 ± 0.44 |
| TGTTAATTAAAGGACTGTACACTAATAATTCTATAA [XGTACX_site5195] | 8.5 ± 0.34 |
| TTTTAATGAAAACACACACACACATATATATATATA [CACACA_site5295] | 10.3 ± 0.11 |
| TGCTACATTTTATGTACACACATATACAGATATATA [CACACA_site4646] | 8.42 ± 0.26 |
| TCAAAAAAGACACACCGTACATACTATTTGGACAGG [XGTACX_site7699] | 8.51 ± 0.36 |
| ATATTGAATTCCAACACATGCAAAACTTTCGGTTTT [TGCATGCA_site485] | 8.8 ± 0.38 |
| TTAATCCTTTTTAAAAGTACACATATATATATATAT [XGTACX_site962] | 10.2 ± 0.38 |
| ATAAAAAAAAGACACACACACATATATATATATATA [CACACA_site3073] | 10 ± 0.33 |
| TACATATTTTATAGCACACAAATAATAATATGTAGT [CACACA_site688] | 8.68 ± 0.31 |

| Sequence | gcPBM binding intensity (ln) |
| --- | --- |
| AAATAAAAACATAACAGTACAGTTAACATTTTTATA [XGTACX_site3479] | 8.29 ± 0.35 |
| TAAAAGGATACATATACACACATATATATATATATA [CACACA_site2791] | 10.2 ± 0.42 |
| ATATATTTTTTAAATTTAAAAATTATAAAATTTATA [TGCATGCA_negctrl_site36] | 8.16 ± 0.45 |
| CTTACCAAAAGACACACACACACAAGATATATAAAT [CACACA_site6964] | 8.77 ± 0.56 |
| AATCTTAAAAATATATGTACTAAAAAAAAAAAAAAT [XGTACX_site6195] | 8.37 ± 0.47 |
| AATATATAAATATTGTGTACTTATTTTTTTATATGT [XGTACX_site4377] | 8.49 ± 0.18 |
| TGTTTTATTATTTATAGTACATAAAAAAATATTGTA [XGTACX_site8963] | 8.25 ± 0.24 |
| TATATATATTTATAATGTACACATATATGTAAATAT [XGTACX_site3695] | 8.51 ± 0.2 |
| TTTTATTATATATATTGTACATATATTTTTATTTTT [XGTACX_site1564] | 8.62 ± 0.33 |
| GCACATCTATATGAAACACACATGGAAACATCTCTT [CACACA_site7793] | 8.47 ± 0.35 |
| TTTATTATATTTTTTTGTACATATTGATGTATATAA [XGTACX_site6527] | 8.59 ± 0.28 |
| AAAAAAAACAGACACACACACACATATACATACATA [CACACA_site2665] | 8.41 ± 0.38 |
| TACATAAACTTTATAACACACACTTATATATATATA [CACACA_site1106] | 9.86 ± 0.18 |
| ATGGGAATATAATTATGTACATATAAAAATTATAAA [XGTACX_site5336] | 8.62 ± 0.34 |
| ATATATATGTATGTATGTACTTATTTATTTATTTAT [XGTACX_site7740] | 8.32 ± 0.16 |
| AATACCCAAGGACACACACACACATATATATATATA [CACACA_site8345] | 10.2 ± 0.26 |
| TTCAAAATATATATTTGTACATATAGGATCTTTTTC [XGTACX_site4500] | 8.41 ± 0.45 |
| TATATTAATAATAAGTGTACATATATATATATTTTT [XGTACX_site288] | 8.36 ± 0.3 |
| CTTAAAAAAATATATTGTACATATATATATACAACT [XGTACX_site1281] | 8.33 ± 0.3 |
| AATAATATCATTTAGACACACACTCTTACAATATGT [CACACA_site8832] | 8.61 ± 0.45 |
| TAATTATATGTATACACACACATACATTTACATAAC [CACACA_site3238] | 8.66 ± 0.52 |
| AATATTTTCTGTAATACTTCTTTTCAATTTATTTCG [CACACA_negctrl_site1390] | 8.76 ± 0.45 |
| ATATTTAAATATATTTATATATATAAAAAAAAATAT [GTGCAC_negctrl_site312] | 8.56 ± 0.39 |

| Sequence | gcPBM binding intensity (ln) |
| --- | --- |
| ATTTGTTACGGACATGCATGCGAATCAGGGTATATA [TGCATGCA_site154] | 10.1 ± 0.28 |
| AATAAAAAATATAACACAAATATGTATATATATATA [TGCATGCA_negctrl_site245] | 9.81 ± 0.34 |
| ATATATATATATAAAGGTACACATTTATTAAATATA [XGTACX_site7102] | 10.1 ± 0.12 |
| TTTTTTTTTTGATGTTGTACATATATATTATATAAT [XGTACX_site2765] | 8.55 ± 0.4 |
| CATAAACTTTATAACACACACTTATAAATATAAATA [CACACA_site6646] | 8.41 ± 0.4 |
| AAAAATAAAAAAAGCACACACATATAAATAAATATA [CACACA_site6968] | 8.69 ± 0.6 |
| CACCCCCACAGACACACACACACACCCACATATATA [CACACA_site365] | 9.27 ± 0.39 |
| AACATATACACGAACACACACACATATATATATATA [CACACA_site502] | 10.1 ± 0.38 |
| AACATAACAAAAAAAAAAAAAAATATATATATATAT [TGCATGCA_negctrl_site370] | 10.2 ± 0.41 |
| TATATATATATAATAGTGCATAAATAAATATATAAA | 9.65 ± 0.057 |
| TAGATACATACACGCACACACATATATAAATAAATA [CACACA_site6157] | 8.69 ± 0.49 |
| AATAAAAATAATATAGTGCATAATATAAGGAAAAAA | 9.07 ± 0.071 |
| TGTATATATAATAAAACACACATTTTTAATGTGCTC [CACACA_site1437] | 8.01 ± 0.3 |
| TATATTTATACAATATGTACATATTATATATATATA [XGTACX_site3098] | 9.57 ± 0.26 |
| TTTTATTATTCTTCTCTCTTATATATATATATATAT [CACACA_negctrl_site646] | 10.2 ± 0.26 |
| TTGTTTCTTAAATTATTTATTTTATATTAAAAAAAA [XGTACX_negctrl_site224] | 8.31 ± 0.46 |
| ATATAAATGTATATGACACACATATATATATATATA [CACACA_site889] | 9.91 ± 0.3 |
| ATATATATTATAAAATGTACAAATGTTATATAAAAT [XGTACX_site4750] | 8.85 ± 0.45 |
| AAAAATTTATTTTTAGGTACACAATTGAATTATTTA [XGTACX_site7008] | 8.16 ± 0.27 |
| TCTATTAATGAATATACACACATTATATATATATAT [CACACA_site5410] | 10 ± 0.49 |
| GTTATTTATAGACACACACACATGCATGCACATATA [CACACA_site6204] | 10.2 ± 0.39 |
